# 697 NFkB inh: inhibitors of the PMA/ionomycin-induced NF-kB reporter in 697 B cells; inhibition, % at 4 µM; 697 B-cell NF-kB luciferase reporter, 16 h; 330,000 tested, 0.33% active; in the data active = inhibition above about 35%
# esBAF inh: inhibitors of esBAF chromatin remodeling in mouse ES cells; reporter increase, % at 12.5 µM; Bmi1-luciferase knock-in reporter, 24 h; 100% = twice the neutral-well signal; 350,000 tested, 2% active; in the data active = activation above about 40%; inconclusive = no clear call, values can overlap the other calls;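 also: a rise in the Bmi1 reporter signal indicates esBAF inhibition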
# Gli-Sufu antag: Gli-Sufu pathway antagonism; Sufu-KO-LIGHT fibroblasts, Gli luciferase reporter luminescence; inhibition, % at 5 µM; 340,000 tested, 0.74% active;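 active = inhibition above about 55%, limit read from the data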
# SMARCA2 act: activators of SMARCA2 function; activation, % at 9.1 µM; 370,000 tested, 1% active; MG213 cells, MMTV-luciferase reporter, dexamethasone, overnight; AID 652017; in the data active = activation above about 7.8%
# Jurkat NFkB inh: lowers PMA/ionomycin-induced NF-kB signal in Jurkat cells; PMA/ionomycin-induced NF-kB luciferase reporter, luminescence; inhibition, % at 4 µM; 330,000 tested, 0.53% active; AID 435003; in the data active = inhibition above about 50%
# 697 NFkB conf: inhibitors of the PMA/ionomycin-induced NF-kB reporter in 697 B cells, retest. shares compounds with 697 NFkB inh. 697 B-cell NF-kB luciferase, 16 h. inhibition, % at 4 µM. 2,000 tested, 35% active; in the data active = inhibition mostly above about 28%, no sharp cut-off; inactive = mostly below about 22%
# Numbers stand for hits; n = inactive; u = inconclusive; x = no result given. The list is not random: actives were taken first. Their share in the collection is about 3.3%.
SMILES,697 NFkB inh,esBAF inh,Gli-Sufu antag,SMARCA2 act,Jurkat NFkB inh,697 NFkB conf
COc1ccc(NC(=O)CN(C)C(=O)C2(c3ccccc3)CCCC2)cc1,71,55,n,n,n,72
Cc1ccc(NC(=S)c2nc3ccccc3s2)cc1,n,n,n,n,n,n
CO[C@H]1CN(C)C(=O)c2ccc(NC(=O)Nc3ccc(Cl)cc3)cc2OC[C@@H](C)NC[C@@H]1C,x,n,x,x,x,x
CCC(=O)N[C@@H]1C=C[C@H](CC(=O)NCc2ccccc2OC)O[C@H]1CO,x,n,x,x,x,x
COc1cc(/C=N/NC(=O)C2CC(=O)N(c3ccc(C)cc3)C2)cc(OC)c1OC (stereo not given),n,n,n,n,n,n
COc1ccccc1-c1cnc2c(c1)C(=O)N([C@@H](C)CO)C[C@@H](C)[C@H](CN(C)Cc1cncnc1)O2,x,n,x,x,x,x
Cc1ccc(NC(=O)c2nc[nH]c2C(=O)NCCCNC(=O)c2[nH]cnc2C(=O)Nc2ccc(C)cc2)cc1,36,n,n,x,n,n
CN1C(=O)c2cc(NC(=O)c3cccc(F)c3)ccc2OC[C@H]2O[C@H](CC(=O)Nc3ccccc3)CC[C@@H]21,x,n,x,x,x,x
CCN(CC(=O)Nc1c(F)cccc1F)C(=O)c1cc(S(=O)(=O)N(C)C)ccc1N1CCCC1,38,x,n,n,n,30
O=C(N/N=C/c1c[nH]c2ccccc12)c1ccn(Cc2ccc(Cl)cc2Cl)n1,n,n,n,n,n,x
CC1CC(C)CN(S(=O)(=O)c2ccc(C(=O)NCCCn3ccnc3)cc2)C1 (stereo not given),70,n,n,x,n,50
COCC(=O)N(C)C[C@H]1Oc2ncc(C3=CCCC3)cc2C(=O)N([C@@H](C)CO)C[C@H]1C,x,n,x,x,x,x
Cc1ccc(C)c(S(=O)(=O)N2CCN(C(=O)Cn3c(C(F)(F)F)nc4ccccc43)CC2)c1,37,n,n,n,n,n
CCc1ccc(-c2nc(-c3ccncc3)no2)cc1,n,n,n,n,n,n
COc1cc(SC)ccc1C(=O)Nc1ccc(Br)cn1,n,n,n,n,n,n
CN1CCN(C(=O)c2ccccc2N(Cc2ccccc2)S(=O)(=O)c2ccccc2)CC1,40,n,n,n,n,25
C[C@H]1CN([C@@H](C)CO)C(=O)Cc2cc(NS(=O)(=O)c3ccc(F)cc3)ccc2O[C@@H]1CN(C)C(=O)Nc1cccc2ccccc12,x,n,x,x,x,x
C[C@@H]1CN([C@@H](C)CO)C(=O)Cc2cc(NC(=O)Cn3cnnn3)ccc2O[C@@H]1CN(C)C(=O)Nc1ccccc1,x,n,x,x,x,x
COc1ccc(C(O)c2nc(-c3cccc(O)c3)cs2)cc1 (stereo not given),x,n,x,n,x,x
O=C1CC(C(=O)Nc2cccc(F)c2)n2c(nc3ccccc32)N1 (stereo not given),35,n,n,n,n,n
Cc1ccc(-c2nc(N)n(C(=O)c3ccco3)n2)cc1,36.4,n,n,n,n,n
COc1ccc(-c2csc(Nc3cccc(C)n3)n2)cc1,n,n,n,n,n,n
CCOc1cccc(C(=O)Nc2cccc(C(C)=O)c2)c1,n,n,n,n,n,x
CC(=O)N1CCN(C(=O)c2ccc3oc(CCCc4ccccc4)nc3c2)CC1,n,n,n,n,n,x
S=c1[nH]nc(-c2ccccc2)n1/N=C/c1ccc(-c2ccccc2Cl)o1,n,x,n,n,n,n
SMILES,697 NFkB inh,esBAF inh,Gli-Sufu antag,SMARCA2 act,Jurkat NFkB inh,697 NFkB conf
COc1ccc(/C=C2\CC/C(=C\c3ccc(OC)c(OC)c3)C2=O)cc1OC,n,n,n,n,n,x
COc1cc(C(=O)Nc2nc(OC)c(-c3ccccc3)c(OC)n2)cc(OC)c1OC,37.8,n,n,n,n,n
C[C@H]1CN([C@@H](C)CO)C(=O)c2cc(NC(=O)Nc3ccc(F)cc3)ccc2O[C@H]1CN(C)Cc1ccc(C(=O)O)cc1,x,n,x,x,x,x
Cc1cc(=O)[nH]c2c(C)cc(S(=O)(=O)N3CCCCC3)cc12,43,n,n,n,n,36
C[C@@H]1CN([C@H](C)CO)C(=O)Cc2cc(NC(=O)Cc3cn(C)c4ccccc34)ccc2O[C@H]1CN(C)Cc1ccc(Cl)c(Cl)c1,x,n,x,x,x,x
Nc1nn(-c2ccccc2)c(N)c1N=Nc1ccc2c(c1)OCO2,n,x,n,n,n,n
O=C(Nc1nccs1)c1sc2ccccc2c1Cl,n,x,n,n,n,n
Cc1cc(NC(=O)c2ccc3c(c2)C(=O)N(CC(C)C)C3=O)no1,n,x,n,n,n,x
O=[N+]([O-])c1ccc(O)c(-c2cc(C(F)(F)F)nc(-c3ccccc3)n2)c1,n,n,87.9,n,n,n
S=C(c1ccc(-c2ccccc2)cc1)N1CCOCC1,55,n,n,n,n,n
CCOC(=O)C1CCN(C(=O)c2ccccc2NC(C)=O)CC1,38.8,n,n,n,n,n
CCCC(c1c(C)n(C)n(-c2ccccc2)c1=O)c1c(C)n(C)n(-c2ccccc2)c1=O,40,n,n,n,n,n
C[C@@H]1CN([C@@H](C)CO)C(=O)c2cc(NC(=O)CCC(F)(F)F)ccc2O[C@@H]1CN(C)S(=O)(=O)c1ccccc1,x,n,x,x,x,x
O=C(CNc1ccc(Br)cc1)c1ccc(O)cc1,n,x,n,n,n,x
O=C(C[C@@H]1C[C@H]2c3cc(NC(=O)C4CCC4)ccc3O[C@H]2[C@@H](CO)O1)NC1CCCCC1,x,n,x,x,x,x
Cc1cc2nc(-c3ccc(SCC(=O)N4CCc5ccccc54)nc3)[nH]c2cc1C,n,75,n,x,n,n
COCC(=O)N(C)C[C@H]1Oc2ncc(C#CCC3CCCC3)cc2C(=O)N([C@@H](C)CO)C[C@@H]1C,x,n,x,x,x,x
O=C(Nc1ccc([N+](=O)[O-])cc1)c1ccccc1F,n,x,n,n,n,x
CCOC(=O)C1CCN(c2ncnc3c2cnn3-c2ccc(Cl)cc2)CC1,61,x,n,n,n,67
COc1ccccc1NC(=O)N[C@@H]1CC[C@@H](CC(=O)N[C@@H](C)c2ccccc2)O[C@@H]1CO,x,n,x,x,x,x
CN1CCN(c2ccc(NC(=O)c3cccs3)cc2)CC1,n,n,n,n,n,x
COc1ccc(COc2cc(-c3cccc(OC)c3)nc3ccc(NC(=O)c4ccccc4)cc23)cc1,39.5,n,n,n,n,n
Cn1c(=NC(=O)CCl)sc2ccccc21,88.3,n,n,n,n,79.0
Cc1c(NC(=O)/C=C/c2cn(-c3ccccc3)nc2-c2ccccc2)c(=O)n(-c2ccccc2)n1C,35,n,n,n,n,28
N#C[C@H]1[C@H](c2ccccc2)[C@@H](CO)N1C(=O)CN1CCOCC1,x,n,x,x,x,x
SMILES,697 NFkB inh,esBAF inh,Gli-Sufu antag,SMARCA2 act,Jurkat NFkB inh,697 NFkB conf
Cc1cc(=O)oc2cc(OCc3nnc(-c4ccccc4Br)o3)ccc12,n,n,n,n,n,x
CCN1C(=O)c2cccc3c(NC(=O)c4cccc(N5C(=O)CCC5=O)c4)ccc1c23,35.9,x,n,n,n,40.2
Oc1cccc(-c2nc3ccccc3s2)c1,n,n,n,n,n,n
COc1ccc(-c2nc3ccccn3c2NCc2ccc3c(c2)OCO3)cc1,n,n,n,n,n,x
CC(=O)c1ccc(N/N=C(/C(N)=O)C2=NC(C)(C)Cc3ccccc32)cc1,n,n,n,n,n,n
CSc1ccc(/C=N/Nc2ccc(Cl)c(C(=O)O)c2)cc1,n,x,n,7.9,n,n
COc1ccc(C(=O)Nc2ccc(NC(=O)CSc3nnc(-c4ccncc4)n3C)cc2)cc1,38.0,n,n,n,n,n

# Source: PubChem BioAssay
